Legend:
[1] = biological target: T1, Mitogen-activated protein kinase 12 (Homo sapiens) (UniProt P53778); details: at 1 µM
T1 sequence (whole entry): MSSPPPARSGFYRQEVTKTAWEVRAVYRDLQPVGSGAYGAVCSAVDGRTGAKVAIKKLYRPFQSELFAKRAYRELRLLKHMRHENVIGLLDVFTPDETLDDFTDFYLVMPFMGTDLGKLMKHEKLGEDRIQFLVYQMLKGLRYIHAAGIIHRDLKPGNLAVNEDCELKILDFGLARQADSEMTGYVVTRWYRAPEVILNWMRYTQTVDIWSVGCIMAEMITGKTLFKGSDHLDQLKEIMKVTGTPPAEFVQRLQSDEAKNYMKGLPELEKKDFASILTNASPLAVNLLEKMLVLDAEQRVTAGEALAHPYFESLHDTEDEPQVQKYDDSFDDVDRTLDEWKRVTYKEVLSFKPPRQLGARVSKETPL

[2] = biological target: T1, Mitogen-activated protein kinase 12 (Homo sapiens); details: at 10 µM

| SMILES | residual activity [1] [%] | residual activity [2] [%] |
| --- | --- | --- |
| CC(=O)c1ccc(N2CCOCC2)cc1O | 110 | 102 |
| O=C1Nc2ccc(Br)cc2/C1=C\c1cc2c([nH]1)CCCC2 | 115 | 102 |
| Cc1cc2ncc(-c3ccccc3)nc2cc1C | 100 | 100 |
| CN(C)c1ccc(/C=C2\C(=O)Nc3ccccc32)cc1 | 113 | 83 |
| COc1ccc(OC)c2c(=S)c3ccccc3[nH]c12 | 95 | 91 |
| Cn1cc(/C=C2\C(=O)Nc3ccc(S(N)(=O)=O)cc32)c2ccccc21 | 99 | 104 |
| CNc1cc2c(Nc3cccc(Br)c3)ncnc2cn1 | 105 | 95 |
| N#CC(C#N)=C(N)/C(C#N)=C/c1ccc(O)cc1 |  | 92 |
| Cn1c2ccccc2c2c3c(c4c5ccccc5n(CCC#N)c4c21)CNC3=O | 61 | 61 |
| CCN(CC)CCCCN1c2ccccc2Oc2ccc(Cl)cc21 | 131 | 100 |
| COc1ccc(CNc2nc(N(CCO)CCO)nc3c2ncn3C(C)C)cc1 | 109 | 99 |
| C[C@@H](N)[C@H]1CC[C@H](C(=O)Nc2ccncc2)CC1 | 111 | 111 |
| O=C1NC(=O)/C(=C\c2ccc3nccnc3c2)S1 | 100 | 61 |
| O=C(Nc1cccc(Nc2cc(Nc3cccc(C(F)(F)F)c3)ncn2)c1)C1CC1 | 94 | 92 |
| Oc1ccc(Nc2nc(-c3ccc(Cl)cc3)cs2)cc1 | 112 | 100 |
| NC(=O)Nc1sc(-c2ccc(F)cc2)cc1C(N)=O | 90 | 82 |

| SMILES | residual activity [1] [%] | residual activity [2] [%] |
| --- | --- | --- |
| CC(C)(C)n1nc(Cc2cccc3ccccc23)c2c(N)ncnc21 | 100 | 98 |
| c1ccc(-c2cnc(Nc3ccc(OCCN4CCCC4)cc3)s2)cc1 | 115 | 100 |
| COc1ccc(Cl)cc1NC(=O)Nc1cc(C)nc2ccccc12 | 95 | 85 |
| O=C1C(Cl)=C(N2C(=O)CCC2=O)C(=O)c2ccccc21 | 96 | 99 |
| Nc1ccc2ncnc(NCCc3ccc(Oc4ccccc4)cc3)c2c1 | 107 | 108 |
| Ic1cccc(CSc2nnc(-c3ccncc3)o2)c1 | 88 | 93 |
| CCOc1cc2ncnc(Nc3cccc(Br)c3)c2cc1OCC | 103 | 98 |
| NCCNc1ncc(C(N)=O)c(Nc2cccc(C(F)(F)F)c2)n1 | 103 | 106 |
| CCCC(=O)Oc1ccc2[nH]c(C(=O)c3cc4ccccc4[nH]3)cc2c1 | 96 | 98 |
| O=c1c2ccccc2[nH]c(=S)n1CCN1CCC(=C(c2ccc(F)cc2)c2ccc(F)cc2)CC1 | 115 | 90 |
| O=C1NC(=O)C(c2c[nH]c3ccccc23)=C1c1c[nH]c2ccccc12 | 99 | 51 |
| CC(=O)O/N=C1\C(=C2\C(=O)Nc3cc(Br)ccc32)Nc2ccccc21 | 94 | 92 |
| Nc1nc(Nc2ccc(S(N)(=O)=O)cc2)nn1C(=O)c1c(F)cccc1F |  | 67 |
| Nc1ncnc2[nH]nc(Nc3ccc(F)cc3)c12 | 101 | 96 |
| CO[C@H]1C[C@@H]2CC[C@@H](C)[C@@](O)(O2)C(=O)C(=O)N2CCCC[C@H]2C(=O)O[C@H]([C@H](C)C[C@@H]2CC[C@@H](O)[C@H](OC)C2)CC(=O)[C@H](C)/C=C(\C)[C@@H](O)[C@@H](OC)C(=O)[C@H](C)C[C@H](C)/C=C/C=C/C=C/1C | 95 | 94 |
| O=C1NC(=O)c2c1c1c3ccccc3[nH]c1n1cncc21 | 95 | 87 |

Reference: ChEMBL document CHEMBL2218924, “A broad activity screen in support of a chemogenomic map for kinase signalling research and drug discovery” (Biochem J, 2013)
